Several values for one entry are separate records, joined by “and”; a condition that tells them apart may be missing. Identical values can stand only once. This is part of a sample that, as a whole, favours compounds with a hit. Of some 83,000 tested, about 20% had one in any assay.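 Results are percent growth after 48 hours of single-concentration exposure. 100 means growth as in untreated cells, lower positive values show inhibition; negative values down to -100 show cell death.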 Activity calls are given as the source filed them. The calls were made as follows: active = growth percent below 10; inactive = the rest.
Legend:
Assay in all cases: NCI-60 one-dose screen, 48 h (100 = growth as untreated, 0 = no growth, -100 = all killed)
[1] = test system: MOLT-4 leukemia; conditions: 10 µM
[2] = test system: SR leukemia; conditions: 10 µM
[3] = test system: RPMI-8226 leukemia; conditions: 10 µM
[4] = test system: OVCAR-8 ovarian; conditions: 10 µM
[5] = test system: OVCAR-5 ovarian; conditions: 10 µM
[6] = test system: SK-OV-3 ovarian; conditions: 10 µM
[7] = test system: IGROV1 ovarian; conditions: 10 µM
[8] = test system: OVCAR-3 ovarian; conditions: 10 µM
[9] = test system: HS 578T breast; conditions: 10 µM
[10] = test system: NCI/ADR-RES ovarian; conditions: 10 µM
[11] = test system: T-47D breast; conditions: 10 µM
[12] = test system: MDA-MB-435 melanoma; conditions: 10 µM
[13] = test system: SW-620 colon; conditions: 10 µM
[14] = test system: MCF7 breast; conditions: 10 µM unless noted
[15] = test system: HCT-116 colon; conditions: 10 µM
[16] = test system: HCC-2998 colon; conditions: 10 µM
[17] = test system: KM12 colon; conditions: 10 µM
[18] = test system: BT-549 breast; conditions: 10 µM
[19] = test system: OVCAR-4 ovarian; conditions: 10 µM

| Structure (SMILES) | growth [1] | growth [2] | growth [3] | growth [4] | growth [5] | growth [6] | growth [7] | growth [8] | growth [9] | growth [10] | growth [11] | growth [12] | growth [13] | growth [14] | growth [15] | growth [16] | growth [17] | growth [18] | growth [19] |
| --- | --- | --- | --- | --- | --- | --- | --- | --- | --- | --- | --- | --- | --- | --- | --- | --- | --- | --- | --- |
| O=C1C=Cc2ccccc2C1=O | 95.2% (inactive) | 61.8% (inactive) | 93.6% (inactive) | 87.9% (inactive) | 120% (inactive) | 71.9% (inactive) | 77.7% (inactive) | 96.9% (inactive) | 90.9% (inactive) | 93.8% (inactive) | 97.2% (inactive) | 5.35% (active) | 50.5% (inactive) | 66.1% (inactive) | 87.7% (inactive) | 112% (inactive) | 110% (inactive) |  |  |
| O=[N+]([O-])/C=C/c1ccc([N+](=O)[O-])cc1 | 47% (inactive) and 47.8% (inactive) | 3.64% (active) and 20.5% (inactive) | -51.5% (active) and 17.3% (inactive) | 28% (inactive) and 92% (inactive) | 71.7% (inactive) and 125% (inactive) | 92.6% (inactive) and 110% (inactive) | -20.2% (active) and 66.6% (inactive) | -98.4% (active) and 36.6% (inactive) | -2.35% (active) and 93.8% (inactive) | 78.7% (inactive) and 85.8% (inactive) | 48.7% (inactive) and 57.1% (inactive) | -48.9% (active) and 81.1% (inactive) | -72.6% (active) and 12.2% (inactive) | -14.5% (active) and 23.1% (inactive) | -93% (active) and 48.4% (inactive) | -91% (active) and 98.9% (inactive) | -54.2% (active) and 99.7% (inactive) | -75.2% (active) and 88.7% (inactive) |  |
| COC1CC2C=C(C)/C=C/C=C/C(=O)NC(c3ccccc3)C/C=C/CCC(O)CC(=O)C2=C1O (centres undefined) | -59.5% (active) | 2.86% (active) | -40.8% (active) | -69.1% (active) | -95.6% (active) | -91.4% (active) | -90.2% (active) | -83.9% (active) | -51.4% (active) | -44.5% (active) | -65.5% (active) | -90.5% (active) | -75.9% (active) | -68.8% (active) | -96.7% (active) | -53% (active) | -76.1% (active) | -98% (active) | -78.4% (active) |
| CN(C)CC1(N)C(=O)NC(=O)NC1=O | 99% (inactive) | 101% (inactive) | 100% (inactive) | 105% (inactive) | 97.8% (inactive) | 98.2% (inactive) | 108% (inactive) | 113% (inactive) | 98.1% (inactive) | 107% (inactive) | 89.4% (inactive) | 103% (inactive) | 106% (inactive) | 90.9% (inactive) | 92.9% (inactive) | 99.4% (inactive) | 101% (inactive) | 111% (inactive) |  |
| Cc1cc(C)c(C[N+](C)(C)C)c(C)c1C | 3.91% (active) | 7.44% (active) | -18.4% (active) | 6.43% (active) | 10.1% (inactive) | 7.37% (active) | 7.5% (active) | 11.4% (inactive) | 0.977% (active) | 4.96% (active) | -0.376% (active) | 9.06% (active) | 8.53% (active) | -10.7% (active) | 7.93% (active) |  | 7.87% (active) | 7.59% (active) |  |
| O=C1CCC(=O)N1SC(Cl)(Cl)Cl | 90.4% (inactive) | 95.2% (inactive) | 108% (inactive) | 106% (inactive) | 110% (inactive) | 109% (inactive) | 92.6% (inactive) | 122% (inactive) |  | 110% (inactive) | 118% (inactive) | 102% (inactive) | 100% (inactive) | 97.2% (inactive) | 106% (inactive) | 103% (inactive) | 105% (inactive) | 104% (inactive) | 110% (inactive) |
| COS(=O)(=O)c1ccccc1 | 85.4% (inactive) | 71.1% (inactive) | 89.9% (inactive) | 101% (inactive) | 104% (inactive) | 101% (inactive) |  | 110% (inactive) | 110% (inactive) | 107% (inactive) | 104% (inactive) | 108% (inactive) | 108% (inactive) | 99.5% (inactive) | 102% (inactive) | 101% (inactive) | 104% (inactive) | 107% (inactive) | 110% (inactive) |
| CCCCCCCC[N+]12CN3CN(CN(C3)C1)C2 | 120% (inactive) | 92.7% (inactive) | 90.1% (inactive) | 101% (inactive) | 96.5% (inactive) | 103% (inactive) |  | 97.9% (inactive) | 92.4% (inactive) | 98.9% (inactive) |  | 95% (inactive) | 89.7% (inactive) | 91.4% (inactive) | 93.6% (inactive) | 98.3% (inactive) | 98.4% (inactive) | 94.4% (inactive) | 99.2% (inactive) |
| COc1cc(/C=C/[N+](=O)[O-])cc(OC)c1OC | 8.23% (active) | -17.7% (active) | -27.6% (active) | 1.78% (active) | 23% (inactive) | 89.9% (inactive) |  | -30.9% (active) | 8.36% (active) | 27.3% (inactive) | 13.1% (inactive) | -22.4% (active) | -50.5% (active) | 6.55% (active) | -19.2% (active) | -19.9% (active) | 18.2% (inactive) | 40.6% (inactive) | 34.2% (inactive) |
| Cc1cc(C(C)(C)c2ccc(O)c(C)c2)ccc1O | 78.9% (inactive) | 92.2% (inactive) | 93.6% (inactive) | 81.8% (inactive) | 88.1% (inactive) | 102% (inactive) |  | 85.9% (inactive) | 89.2% (inactive) | 88.1% (inactive) | 81.3% (inactive) | 80.4% (inactive) | 97.2% (inactive) | 119% (inactive) | 86.4% (inactive) | 104% (inactive) | 92.3% (inactive) | 108% (inactive) | 83.9% (inactive) |
| CC/C(=C/c1ccc(OC)cc1OC)[N+](=O)[O-] | 6.34% (active) | 2.47% (active) | -7.24% (active) | 18.4% (inactive) | 35.9% (inactive) | 124% (inactive) |  | 58.7% (inactive) | 77.6% (inactive) | 41.8% (inactive) | -12.9% (active) | 46% (inactive) | -20.1% (active) | 0.465% (active) | -58.8% (active) | 102% (inactive) | 25.5% (inactive) | 37.1% (inactive) | 93.7% (inactive) |
| O=C1C(=O)c2ccccc2-c2ccccc21 | -26.9% (active) | 0.843% (active) | -32.7% (active) | -97.6% (active) | -63.8% (active) | 93.7% (inactive) | -61.7% (active) | -91% (active) | -20.1% (active) | -41.5% (active) | -50% (active) | -97.9% (active) | -63.3% (active) | -66.4% (active) | -81.5% (active) | -35.4% (active) | -84.5% (active) | -75% (active) |  |
| CN(CCCl)c1ccc(/C=C/C2=[N+](C)c3ccccc3C2(C)C)cc1 | -13.1% (active) | 12.3% (inactive) | 10.6% (inactive) | 13.1% (inactive) | 70.8% (inactive) | -3.38% (active) |  | -10.6% (active) | 60.1% (inactive) | 105% (inactive) | 29.3% (inactive) | 12% (inactive) | 19.8% (inactive) | 14.9% (inactive) | 7.48% (active) | 26% (inactive) | 12.6% (inactive) | 20.7% (inactive) | 37.6% (inactive) |
| COc1ccc(/C=C(\C)[N+](=O)[O-])cc1OC | -25% (active) | -17.4% (active) | -20.2% (active) | -27.8% (active) | 67.8% (inactive) | 104% (inactive) | -18.5% (active) | -76.3% (active) | 65.7% (inactive) | 90.5% (inactive) | -21.6% (active) | -59.1% (active) | -42.4% (active) | -34.6% (active) | -28.9% (active) | 94.3% (inactive) | 54.6% (inactive) | -29.7% (active) |  |
| Cc1ccc(C(=O)C2C(c3ccccc3)N2C2CCCCC2)cc1 (centres undefined) | 94.9% (inactive) and 93.3% (inactive) | 94.4% (inactive) and 97.4% (inactive) | 78.5% (inactive) and 94.1% (inactive) | 103% (inactive) and 101% (inactive) | 97.4% (inactive) and 95.9% (inactive) | 102% (inactive) and 96.2% (inactive) | 119% (inactive) and 92.4% (inactive) | 114% (inactive) and 108% (inactive) | 102% (inactive) and 97.1% (inactive) | 103% (inactive) and 99.7% (inactive) | 87.8% (inactive) and 89.7% (inactive) | 95% (inactive) and 88.3% (inactive) | 106% (inactive) and 95.2% (inactive) | 97% (inactive) and 94.2% (inactive) | 92.5% (inactive) and 75.3% (inactive) | 114% (inactive) and 113% (inactive) | 111% (inactive) and 100% (inactive) | 104% (inactive) and 105% (inactive) | 98.4% (inactive) and 87.2% (inactive) |
